This is an account of results in PubChem BioAssay (NCATS).

Unmarked numbers belong to inactive results. Results filed as inconclusive are left out. Activity calls are given as the source filed them. Unless noted, calls follow the shape of the dose curve; as a rule, active = well fitted curve in either direction with a large enough effect (not every such curve was filed as active); inconclusive = small, poorly fitted or top-dose-only effect, or another doubt; inactive = flat fitted curve, though single readings scatter.

Test [1] has as its target Lysosomal acid glucosylceramidase (Homo sapiens) (UniProt P04062). The experiment in a line: Glucocerebrosidase-p2 (AID 348; in the data active = potency below about 10 µM; also: potency is read from the fitted curve at half-maximal effect). The settings on record: purified GBA, blue fluorogenic substrate, 40 min. In outline:
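Normal human glucocerebrosidase (0.2 nM) with blue fluorogenic substrate (80 uM final) in citrate/phosphate pH 5.9 with 10mM sodium taurocholate, 0.01% tween-20; 40 min RT, NaOH/glycine stop; fluorescence Ex 365/Em 440; AC50 from a titration from 0.6 nM upwards.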

Test [2] is described as follows: AP1 Signaling Pathway (AID 357).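 Also: ME-180 reporter cells stimulated with EGF at its EC50 level; % is scaled to controls: 0 for no effect and ±100 for the full control effect.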 The note with it: ME-180 AP-1-bla reporter, EGF-induced, beta-lactamase ratio, 5 h; at 7.69 µM (top of the series) unless noted. In outline:
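AP-1-bla ME-180 cells, Opti-MEM + 0.5% dialyzed FBS, plated overnight 37 °C. Cpd titration + EC50 EGF, 5 h 37 °C. CCF4 2.5 h RT; ex 405, em 460/530 ratio → %activity, AC50.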

Test [3] concerns the target Cytochrome P450 1A2 (Homo sapiens) (UniProt P05177). Kind of test: p450-cyp1a2 (AID 410; calls by dose curve; also: potency is read from the fitted curve at half-maximal effect;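 as to activity change, negative = inhibition: -100% = full effect of reference inhibitor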). The settings on record: recombinant CYP1A2, luciferin-ME demethylation, luminescence; series mostly up to 11.4 µM. An outline of the steps:
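Luminescent demethylation readout: Luciferin-ME (100uM, equal to Km) turned over by 20nM CYP1A2 for 60 min at room temperature after NADPH regeneration addition, following 10 min compound preincubation. Normalization used 57 uM furafylline as full inhibition.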

Test [4] in a line: NFAT Signaling Pathway (AID 444).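 Also: carbachol stimulus at about its EC50 of 1 µM final; % is scaled to controls: 0 for no effect and ±100 for the full control effect.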 The settings on record: Jurkat NFAT-bla M1, carbachol, beta-lactamase ratio, 5 h; at 7.69 µM (top of the series) unless noted. In outline:
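Jurkat cells carrying an NFAT-driven β-lactamase reporter and co-transfected muscarinic M1 receptor were treated with compound plus carbachol (1 uM final, an EC50 level) for 5 h at 37 °C. CCF4 loading followed for 1 h at RT; 460/530 nm ratio gave %activity.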

Test [5] can be described thus: Stat Signaling Pathway (AID 446).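 Also: ME-180 cervical cancer cells given 40 pM IL-6 alongside compound; SIE-controlled beta-lactamase reporter measured as 460/530 nm FRET emission ratio; % is scaled to controls: 0 for no effect and ±100 for the full control effect.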 The settings on record: ME-180 (cervical carcinoma) SIE beta-lactamase reporter, IL-6 stimulated, 5 h; at 7.69 µM (top of the series) unless noted. An outline of the steps: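 Compound effects on IL-6-induced STAT reporter activity were measured in ME-180 cells. After overnight culture, cells were co-treated with 40 pM IL-6 for 5 hrs before beta-lactamase substrate loading at room temperature.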

Test [6] deals with Glucocorticoid receptor (Homo sapiens) (UniProt P04150). Kind of test: GR-GFP Redistribution (AID 450;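 active = compounds whose dose series gives a full or clear partial fitted curve of increased nuclear translocation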; also: potency is read from the fitted curve at half-maximal effect). The note with it: U2OS GR-GFP nuclear translocation, laser cytometry, 2 h.
Chain of Glucocorticoid receptor (Homo sapiens) (P04150 whole entry, looked up): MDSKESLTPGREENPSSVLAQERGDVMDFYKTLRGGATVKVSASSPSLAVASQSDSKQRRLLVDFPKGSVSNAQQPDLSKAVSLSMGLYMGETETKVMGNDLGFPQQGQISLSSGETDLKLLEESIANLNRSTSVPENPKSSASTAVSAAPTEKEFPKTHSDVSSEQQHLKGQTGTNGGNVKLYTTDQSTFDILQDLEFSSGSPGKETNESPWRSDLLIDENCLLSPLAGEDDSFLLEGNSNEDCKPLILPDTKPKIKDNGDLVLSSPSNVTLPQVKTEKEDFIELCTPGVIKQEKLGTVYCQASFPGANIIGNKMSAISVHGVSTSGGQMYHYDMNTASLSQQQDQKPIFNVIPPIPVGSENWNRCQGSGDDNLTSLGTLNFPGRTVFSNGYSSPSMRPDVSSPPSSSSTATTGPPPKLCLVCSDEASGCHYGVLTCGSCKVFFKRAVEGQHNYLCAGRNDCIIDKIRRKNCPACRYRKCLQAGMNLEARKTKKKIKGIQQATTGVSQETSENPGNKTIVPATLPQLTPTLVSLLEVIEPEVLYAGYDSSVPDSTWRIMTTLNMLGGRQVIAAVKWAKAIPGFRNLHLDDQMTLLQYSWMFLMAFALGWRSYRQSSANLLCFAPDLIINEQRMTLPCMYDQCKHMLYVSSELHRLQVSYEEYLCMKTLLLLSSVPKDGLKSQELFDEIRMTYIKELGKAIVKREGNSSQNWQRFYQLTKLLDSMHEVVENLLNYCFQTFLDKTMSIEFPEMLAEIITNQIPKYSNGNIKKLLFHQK
Test [7] shares this target. Kind of test: GR-EFC Redistribution (AID 451; calls by dose curve; also: potency is read from the fitted curve at half-maximal effect). The note with it: CHO-K1 GR-EFC translocation, beta-gal luminescence, 2 h. In outline:
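CHO-K1 cells stably expressing nuclear-localized β-gal enzyme acceptor and GR fused C-terminally to the enzyme donor fragment; ligand-driven nuclear translocation restores β-gal by complementation. Compounds titrated up to 46 uM final, 2 h at 37 °C; luminescence read.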

Test [8] addresses Mitogen-activated protein kinase 10 (Mus musculus) (UniProt Q61831). The experiment in a line: JNK3 AlphaScreen Assay (AID 530).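 Also: kinase came from lysate of stimulated human HepG2 cells; signal reports phosphorylation of biotinylated GST-cJun 1-79 at Ser73 with 10 µM ATP; % is scaled to controls: 0 for no effect and ±100 for the full control effect.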 The note with it: JNK3 lysate, c-Jun phosphorylation; series mostly up to 11.4 µM. An outline of the steps:
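Phosphorylation of biotinylated GST-cJun(1-79) at Ser73 is measured by AlphaScreen proximity luminescence. Enzyme is JNK3 in HepG2 lysates activated with interleukin-1beta and tumor necrosis factor alpha; ATP is 10 uM final.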
Background: Alpha assays give light when donor and acceptor beads are brought close together.

The target of test [9] is 3',5'-cyclic-AMP phosphodiesterase 4B (Homo sapiens) (UniProt Q07343). Kind of test: qHTS Assay for Inhibitors of PDE-IV (AID 607; active = well fitted activation curve with a large enough effect in the main read-out, with a control signal flat, not every such curve was filed as active; also: % of control where 0% means no effect). The note with it: HEK293 ACTOne CNG channel cells, membrane potential fluorescence; series mostly up to 22.9 µM. An outline of the steps: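 ACTOne HEK293 cells carry a modified cAMP-gated CNG channel and express endogenous PDE4; plated 1000 cells/well, compounds up to 22.9 uM final. Membrane-potential dye fluorescence (ex 535/em 590) was read; parental cells received 10 uM forskolin + 100 uM RO 20-1724.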
Chain of 3',5'-cyclic-AMP phosphodiesterase 4B (Homo sapiens) (Q07343 whole entry, looked up): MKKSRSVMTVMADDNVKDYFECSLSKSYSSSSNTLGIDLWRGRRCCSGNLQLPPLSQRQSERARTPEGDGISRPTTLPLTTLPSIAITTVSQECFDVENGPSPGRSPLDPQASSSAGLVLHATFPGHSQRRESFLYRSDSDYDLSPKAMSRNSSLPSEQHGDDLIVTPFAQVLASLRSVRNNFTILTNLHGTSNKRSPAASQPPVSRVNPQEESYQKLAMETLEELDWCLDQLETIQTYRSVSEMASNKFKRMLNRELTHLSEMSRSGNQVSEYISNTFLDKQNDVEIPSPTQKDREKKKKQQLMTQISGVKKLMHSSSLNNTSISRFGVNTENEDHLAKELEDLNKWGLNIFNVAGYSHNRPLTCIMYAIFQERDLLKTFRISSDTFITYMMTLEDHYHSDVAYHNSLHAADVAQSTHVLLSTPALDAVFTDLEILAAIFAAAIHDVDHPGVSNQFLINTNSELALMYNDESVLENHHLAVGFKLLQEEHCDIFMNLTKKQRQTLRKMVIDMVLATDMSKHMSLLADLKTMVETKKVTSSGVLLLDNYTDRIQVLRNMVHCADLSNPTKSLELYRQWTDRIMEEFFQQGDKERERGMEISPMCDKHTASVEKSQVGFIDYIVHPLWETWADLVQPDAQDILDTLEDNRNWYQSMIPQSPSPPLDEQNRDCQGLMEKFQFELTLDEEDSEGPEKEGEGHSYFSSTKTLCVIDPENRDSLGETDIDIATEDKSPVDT
Background: In qHTS, concentration-response curves come from the screen itself.

Chain of Lysosomal acid glucosylceramidase (Homo sapiens) (P04062 whole entry, looked up): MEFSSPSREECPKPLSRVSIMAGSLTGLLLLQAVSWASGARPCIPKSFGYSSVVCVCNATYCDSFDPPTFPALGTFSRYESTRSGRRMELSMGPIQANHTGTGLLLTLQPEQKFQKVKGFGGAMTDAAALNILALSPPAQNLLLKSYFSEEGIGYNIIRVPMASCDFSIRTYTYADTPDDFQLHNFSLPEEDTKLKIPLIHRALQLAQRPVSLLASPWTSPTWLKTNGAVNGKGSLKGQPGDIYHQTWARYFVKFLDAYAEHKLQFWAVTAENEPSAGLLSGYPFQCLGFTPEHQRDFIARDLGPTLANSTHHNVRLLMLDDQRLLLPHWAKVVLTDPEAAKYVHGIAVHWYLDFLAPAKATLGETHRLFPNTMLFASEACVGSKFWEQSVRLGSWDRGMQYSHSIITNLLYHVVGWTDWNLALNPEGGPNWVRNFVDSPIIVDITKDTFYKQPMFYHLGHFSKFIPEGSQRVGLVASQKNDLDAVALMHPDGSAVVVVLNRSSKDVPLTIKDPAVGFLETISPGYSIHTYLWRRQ
Chain of Cytochrome P450 1A2 (Homo sapiens) (P05177 whole entry, looked up): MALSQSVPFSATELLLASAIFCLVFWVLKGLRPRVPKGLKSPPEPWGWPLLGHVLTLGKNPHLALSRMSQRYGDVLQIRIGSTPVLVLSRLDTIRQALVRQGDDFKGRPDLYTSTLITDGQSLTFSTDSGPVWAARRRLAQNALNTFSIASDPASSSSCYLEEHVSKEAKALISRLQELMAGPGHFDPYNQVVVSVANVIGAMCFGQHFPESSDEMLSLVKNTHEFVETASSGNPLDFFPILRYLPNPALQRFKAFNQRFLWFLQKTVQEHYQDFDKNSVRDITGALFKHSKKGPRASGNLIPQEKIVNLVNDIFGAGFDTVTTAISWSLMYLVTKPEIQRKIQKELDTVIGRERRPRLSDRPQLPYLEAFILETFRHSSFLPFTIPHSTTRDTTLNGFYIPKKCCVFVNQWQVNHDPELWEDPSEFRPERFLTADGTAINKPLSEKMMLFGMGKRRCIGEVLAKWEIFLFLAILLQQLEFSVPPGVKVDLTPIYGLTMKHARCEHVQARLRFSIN

With `O=C(O)[C@@H](O)c1ccc(F)cc1`, the Potency in test [1] was over 11.4 µM; in test [6] it was over 46 µM; in [7], over 9.22 µM. The activity change, negative = inhibition is 26.9% in test [2] and 11% in [4]. For the same molecule, the Potency result in test [3], in test [8] and in [9] was “inactive” in each case. The activity, negative = inhibition in [5] is 8.22%.
For the molecule `O=S(O)O.O=S(O)O.[Co].[NH2-].[NH2-].[NH2-].[NH2-]`, the figures for the Potency in [1], in [6] and in test [7] were over 11.4 µM, over 46 µM and over 9.22 µM, respectively. Moreover, the activity change, negative = inhibition in test [2] was -7.83%; in test [4], 15.9%. Besides, the Potency entry in test [3], in test [8] and in test [9] was “inactive” throughout. In [5], the activity, negative = inhibition was 26%.
Take `CN(C)CCCNc1ncnc2nc[nH]c12`: the Potency in test [1] is over 11.4 µM; in test [6], over 46 µM; in test [7], over 9.22 µM. Besides, the activity change, negative = inhibition is -0.851% in test [2] and -10.5% in [4]. Moreover, the Potency entry in test [3], in [8] and in [9] was “inactive” each time. In test [5], the activity, negative = inhibition was 3.41%.
As for `O=C(N/N=C\c1cccc(O)c1)c1ccncc1`, the Potency in test [1] is over 11.4 µM; in test [6], over 46 µM; in [7] it was over 9.22 µM. Also, the figures for the activity change, negative = inhibition in test [2] and in test [4] were -2.52% and -7.01%, respectively. In addition, the Potency entry in [3], in test [8] and in [9] was “inactive” throughout. Further, in test [5], the activity, negative = inhibition is 4.22%.
With `O=C(O)c1ccc(OCc2ccccc2)c(Cl)c1`, the results for the Potency in test [1], in [6] and in test [7] were over 11.4 µM, over 46 µM and over 9.22 µM, respectively. Moreover, the activity change, negative = inhibition in test [2] is -4.15%; in [3], -3.2% [at 2.29 µM]; in [4], 2.05%. Also, the activity, negative = inhibition in [5] is 6.68%. The Potency result in test [8] and in test [9] was “inactive” throughout.
Consider `C/C(=N/NC1=NCCN1)c1cn(C2=NCCN2)nc1C`, for which the figures for the Potency in [1], in test [6] and in test [7] were over 11.4 µM, over 46 µM and over 9.22 µM, respectively. Further, the activity change, negative = inhibition in test [2] was 6.21%; in test [3], -13.9% [at 2.29 µM]; in test [4] it was -15.6%. Also, the activity, negative = inhibition in test [5] was 1.37%. Further, the Potency entry in test [8] and in [9] was “inactive” in each case.
On to `O=C(O)[C@H]([C@H]1NCCS1)N1C(=O)c2ccccc2C1=O`, for which the Potency in test [1] was over 11.4 µM; in [3] it was 5.01 µM (active); in [6], over 46 µM; in test [7] it was over 9.22 µM. Besides, the activity change, negative = inhibition in test [2] is 20.1%; in test [4], 8.05%. For the same molecule, the activity, negative = inhibition in test [5] is 3.15%. The Potency entry in test [8] and in test [9] was “inactive” throughout.
`N[C@@H](Cc1nn[nH]n1)C(=O)O`: the Potency is over 11.4 µM in [1], over 46 µM in [6] and over 9.22 µM in [7]. Moreover, the activity change, negative = inhibition was -0.568% in [2] and -5.25% in test [4]. Further, the Potency result in test [3], in test [8] and in [9] was “inactive” each time. In addition, the activity, negative = inhibition in test [5] is 10.9%.
With `CC12CC[C@@H]3c4ccc(OP(=O)(O)O)cc4CCC3C1CCC2=O` (stereo not given in full), the Potency in test [1] is over 11.4 µM; in test [6] it was over 46 µM; in test [7] it was over 9.22 µM. For the same molecule, the activity change, negative = inhibition in test [2] is 2.65%; in [3], -13.4% [at 2.29 µM]; in [4], 10.4%. Further, the activity, negative = inhibition in test [5] is -5.93%. Besides, the Potency result in test [8] and in test [9] was “inactive” throughout.
For `O=c1cc(CF)[nH]c(=S)[nH]1`, the Potency is over 11.4 µM in test [1], over 46 µM in test [6] and over 9.22 µM in test [7]. Further, the activity change, negative = inhibition in test [2] was 6.77%; in test [4], 5.97%. Also, the Potency result in [3], in test [8] and in [9] was “inactive” throughout. The activity, negative = inhibition in test [5] is 13.4%.
As to `O=C(O)c1ccc(C(=O)c2ccccc2C(=O)O)cc1C(=O)O`, the Potency in test [1] was over 11.4 µM; in test [6], over 46 µM; in test [7], over 9.22 µM. For the same molecule, the results for the activity change, negative = inhibition in test [2] and in test [4] were -15.3% and 20.9%, respectively. In addition, the Potency result in [3], in test [8] and in test [9] was “inactive” each time. In addition, the activity, negative = inhibition in [5] is -1.86%.
`O=C(O)c1ccccc1NCn1c(=S)sc2ccccc21`: the Potency in test [1] was over 11.4 µM; in test [3] it was 0.501 µM (active); in test [6], over 46 µM; in test [7], over 9.22 µM. The results for the activity change, negative = inhibition in [2] and in [4] were 5.4% and 7.61%, respectively. Moreover, the activity, negative = inhibition in test [5] is -1.41%. The Potency result in test [8] and in test [9] was “inactive” in each case.
With `N=C(N)SCCc1ccncc1`, the values for the Potency in [1], in [6] and in test [7] were over 11.4 µM, over 46 µM and over 9.22 µM, respectively. Further, the activity change, negative = inhibition in test [2] is 3.09%; in test [3] it was -17.8% [at 2.29 µM]; in test [4], -0.295%. In test [5], the activity, negative = inhibition is 3.81%. The Potency entry in [8] and in test [9] was “inactive” each time.
As for `C[C@H]1CN(CCO)CCN1c1ccccc1`, the Potency was over 11.4 µM in [1], over 46 µM in [6] and over 9.22 µM in [7]. The activity change, negative = inhibition in [2] is 11.5%; in [4] it was -5.83%. Moreover, the Potency entry in test [3], in test [8] and in [9] was “inactive” each time. Also, in test [5], the activity, negative = inhibition is 7.5%.
Consider `O=C(O)c1nn(-c2ccc(Cl)cc2)c2c1C(=O)c1ccccc1C2=O`, for which the Potency is over 11.4 µM in [1], 0.251 µM (active) in test [3], over 46 µM in test [6] and over 9.22 µM in test [7]. The activity change, negative = inhibition is -2.08% in [2] and -17.6% in [4]. Moreover, the activity, negative = inhibition in [5] was 2.2%. Moreover, the Potency entry in test [8] and in test [9] was “inactive” in each case.
